PubChem BioAssay
Activity calls are given as the source filed them.

How the values were obtained:
[1] = E. coli DRC41 culture turbidity changes, primary screen, E. coli filamentation inducer project, strain DRC41, OD650, 48 h (AID 1152);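 note: E. coli MC1000 strain DRC41 lacking acrAB efflux pump and sulA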; conditions: E. coli DRC41 (acrAB sulA), higher = more signal, called active from +8 up or from −8 down
[2] = small-molecule binders of probe aLefty1, primary screen, biochemical, small-molecule microarray, 635/667 nm fluorescence (AID 1153); conditions: higher = more signal;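 note: score merges spot fluorescence with signal-to-noise ratio from the scanned slide images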
[3] = PSAC antagonists in infected red cells, primary screen, cell-based, P. falciparum Indochina, OD700, 1 h (AID 1154); conditions: P. falciparum Indochina infected RBC osmotic lysis, higher = more signal, called active from +8 up or from −8 down
[4] = PSAC antagonists in infected red cells, primary screen, cell-based, P. falciparum Indochina, OD700, 2 h (AID 1155);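 note: lysis reports solute entry through the parasite surface anion channel PSAC; channel blockers reduce lysis of infected cells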; conditions: P. falciparum Indochina infected erythrocytes, osmotic lysis OD700; higher = more signal, called active from +8 up or from −8 down
[5] = osmotic lysis modulators in infected erythrocytes, primary screen, PSAC antagonist project, cell-based, P. falciparum Indochina, OD700, 3 h (AID 1156); conditions: higher = more signal, called active from +8 up or from −8 down
[6] = PSAC antagonists in infected red cells, primary screen, cell-based, P. falciparum Indochina, OD700, 18 h (AID 1157); conditions: P. falciparum Indochina infected erythrocytes, osmotic lysis OD700, 18 h; higher = more signal, called active from +8 up or from −8 down
[7] = modulators of S6 phosphorylation in cells, primary screen, cell-based, A549, cytoblot, luminescence, serum-stimulated (AID 1158); conditions: A549 phospho-S6 cytoblot, 5 h, higher = more signal;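 note: serum-stimulated A549 lung adenocarcinoma cells; signal is phosphorylated S6 detected by cytoblot immunostaining with HRP secondary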
[8] = molecular target: NADPH oxidase 2 (Homo sapiens) (UniProt P04839); assay: NOX2-dependent H2O2 signal modulators, primary screen, NOX inhibitor project, cell-based, HEK293-NOX2, PMA-stimulated, Amplex Red fluorescence (AID 1159); conditions: 45 min, higher = more signal, called active from +8 up or from −8 down; note: test concentration not given here
[9] = molecular target: NADPH oxidase 4 (Homo sapiens) (UniProt Q9NPH5); assay: NOX4-dependent H2O2 signal modulators, primary screen, NOX inhibitor project, cell-based, HEK293-NOX4, tetracycline-induced, Amplex Red fluorescence (AID 1160); conditions: 45 min, higher = more signal, called active from +8 up or from −8 down
[10] = molecular target: NADPH oxidase 5 (Homo sapiens) (UniProt Q96PH1); assay: NOX5-dependent H2O2 signal modulators, primary screen, NOX inhibitor project, cell-based, HEK293-NOX5, Amplex Red fluorescence (AID 1161); conditions: HEK293-NOX5, ionomycin, 45 min, higher = more signal
NADPH oxidase 5 (Homo sapiens), sequence (Q96PH1 whole entry, looked up): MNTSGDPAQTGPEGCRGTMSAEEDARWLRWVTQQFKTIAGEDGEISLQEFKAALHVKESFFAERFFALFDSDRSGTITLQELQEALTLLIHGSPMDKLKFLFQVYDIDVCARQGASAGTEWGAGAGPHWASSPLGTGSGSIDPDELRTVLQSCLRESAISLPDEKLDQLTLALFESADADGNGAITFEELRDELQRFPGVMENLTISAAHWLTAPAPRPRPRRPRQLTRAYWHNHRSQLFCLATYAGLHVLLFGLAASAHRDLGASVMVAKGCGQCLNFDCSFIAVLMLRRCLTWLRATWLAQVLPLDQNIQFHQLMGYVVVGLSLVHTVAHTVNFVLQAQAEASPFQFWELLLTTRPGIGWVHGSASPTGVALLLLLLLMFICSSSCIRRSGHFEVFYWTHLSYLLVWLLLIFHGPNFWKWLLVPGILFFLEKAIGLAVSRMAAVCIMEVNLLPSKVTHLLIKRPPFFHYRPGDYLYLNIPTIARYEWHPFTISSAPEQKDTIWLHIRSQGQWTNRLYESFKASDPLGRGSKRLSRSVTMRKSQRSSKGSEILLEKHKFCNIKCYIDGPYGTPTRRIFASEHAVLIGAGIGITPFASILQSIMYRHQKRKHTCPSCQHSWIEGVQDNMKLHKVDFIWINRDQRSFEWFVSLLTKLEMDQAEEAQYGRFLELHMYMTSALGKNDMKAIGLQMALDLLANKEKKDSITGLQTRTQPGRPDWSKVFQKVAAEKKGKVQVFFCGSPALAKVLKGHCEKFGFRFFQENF

NADPH oxidase 2 (Homo sapiens), sequence (P04839 whole entry, looked up): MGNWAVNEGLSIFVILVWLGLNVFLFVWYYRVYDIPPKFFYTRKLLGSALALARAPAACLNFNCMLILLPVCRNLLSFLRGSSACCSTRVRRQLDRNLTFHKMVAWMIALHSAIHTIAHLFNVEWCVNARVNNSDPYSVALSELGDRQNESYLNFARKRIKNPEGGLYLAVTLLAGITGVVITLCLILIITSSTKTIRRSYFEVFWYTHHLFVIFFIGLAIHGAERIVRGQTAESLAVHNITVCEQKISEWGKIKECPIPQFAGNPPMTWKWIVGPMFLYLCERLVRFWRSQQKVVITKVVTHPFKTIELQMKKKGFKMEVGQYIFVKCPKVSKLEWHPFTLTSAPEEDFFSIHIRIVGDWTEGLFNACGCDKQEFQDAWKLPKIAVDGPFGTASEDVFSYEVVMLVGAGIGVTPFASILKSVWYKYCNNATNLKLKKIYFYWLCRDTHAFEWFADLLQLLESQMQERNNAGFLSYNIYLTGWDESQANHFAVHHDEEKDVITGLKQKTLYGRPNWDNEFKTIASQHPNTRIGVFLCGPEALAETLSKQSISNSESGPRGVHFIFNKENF
NADPH oxidase 4 (Homo sapiens), sequence (Q9NPH5 whole entry, looked up): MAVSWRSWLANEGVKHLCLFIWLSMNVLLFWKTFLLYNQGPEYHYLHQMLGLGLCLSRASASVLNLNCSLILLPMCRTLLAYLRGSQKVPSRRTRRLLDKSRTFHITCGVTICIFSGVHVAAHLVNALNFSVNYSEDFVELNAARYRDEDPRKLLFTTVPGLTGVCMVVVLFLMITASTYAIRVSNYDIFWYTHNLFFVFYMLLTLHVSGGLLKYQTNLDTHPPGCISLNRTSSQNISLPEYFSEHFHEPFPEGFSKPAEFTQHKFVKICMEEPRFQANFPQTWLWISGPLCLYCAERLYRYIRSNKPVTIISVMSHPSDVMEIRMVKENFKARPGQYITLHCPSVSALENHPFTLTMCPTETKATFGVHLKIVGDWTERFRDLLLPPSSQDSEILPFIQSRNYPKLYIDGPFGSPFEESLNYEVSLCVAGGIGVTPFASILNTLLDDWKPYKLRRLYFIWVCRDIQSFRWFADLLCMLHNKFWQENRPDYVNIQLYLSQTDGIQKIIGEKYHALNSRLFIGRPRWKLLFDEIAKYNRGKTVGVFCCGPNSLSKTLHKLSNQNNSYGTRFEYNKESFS

| SMILES | z-score [1] | composite z-score [2] | z-score [3] | z-score [4] | z-score [5] | z-score [6] | z-score [7] | z-score [8] | z-score [9] | z-score [10] |
| --- | --- | --- | --- | --- | --- | --- | --- | --- | --- | --- |
| N#Cc1ccc(NN2C(C(O)c3ccc(B(O)O)cc3)C=CC3CN(c4ccccc4)C(=O)C32)cc1 (stereo not given) | 1.18 (inactive) | 0.521 | 24.4 (active) | 10.6 (active) | 3.76 (inactive) | 2.54 (inactive) | -0.882 | -2.63 (inactive) | -6.25 (inactive) | -4.31 |
| CN1C(=O)C2C=CC(C(O)c3cccs3)N(N(c3ccccc3)c3ccccc3)C2C1=O (stereo not given) | -0.822 (inactive) | 0.25 | 0.929 (inactive) | 1 (inactive) | 0.157 (inactive) | 0.556 (inactive) | -0.967 | -0.915 (inactive) | -1.84 (inactive) | -1.25 |
| COc1ccc([Si](C)(C)[C@H]2[C@H](CC(=O)N(CCO)Cc3ccccc3)O[C@@]3(C(=O)N(Cc4cccc(N5CCCCC5=O)c4)c4ccccc43)[C@@H]2C)cc1 | 1.52 (inactive) | 0.109 | 11.3 (active) | 1.31 (inactive) | 0.4 (inactive) | -0.553 (inactive) | 2.6 | 0.0671 (inactive) | 0.591 (inactive) | 2.24 |
| O=C(NCCN1CCOCC1)[C@@H]1c2ccccc2C(=O)N(CC23CC4CC(CC(C4)C2)C3)[C@H]1c1ccc(CO)cc1 | 0.0865 (inactive) | 0.409 | 2.89 (inactive) | 1.09 (inactive) | 1.29 (inactive) | 0.744 (inactive) | -0.407 | -0.0458 (inactive) | -1.7 (inactive) | -1.61 |
| COC(=O)[C@H]1N=C(c2ccc(OCCCO)cc2)O[C@H]1c1ccccc1N=[N+]=[N-] | -0.33 (inactive) | 0.527 | 29.3 (active) | 24.7 (active) | 2.2 (inactive) | 4.48 (inactive) | 0.352 | -1.69 (inactive) | -0.0764 (inactive) | -2.1 |
| COc1cc2c(cc1OC)CN(C(=O)[C@@H]1[C@H]3C(=O)O[C@H](c4ccccc4)[C@H](c4ccccc4)N3[C@H](c3ccc(O)cc3)[C@@]13C(=O)Nc1ccc(C#CC4=CCCCC4)cc13)CC2 | 2.03 (inactive) | 0.298 | 1.18 (inactive) | 0.925 (inactive) | 1.2 (inactive) | 1.23 (inactive) | 0.458 | 1.36 (inactive) | 1.03 (inactive) | -0.337 |
| CN(C)CCCC[C@@H]1NC(=O)[C@H]2C[C@@H](C(=O)NCCCCCCNC(=O)CS)[C@@H](c3cccc(OCCO)c3)N2C1=O | -0.175 (inactive) | -0.139 | 2.29 (inactive) | 0.677 (inactive) | 1.26 (inactive) | 0.228 (inactive) | -0.617 | 1.07 (inactive) | 0.981 (inactive) | 0.992 |
| CC(CO)N1C(=O)[C@@H]2[C@H]3C(=O)OCC=C[C@H]3OC23C=CCN(c2ccc4ccccc4c2)C(=O)[C@@H]13 (stereo not given in full) | -0.855 (inactive) | 0.0927 | 0.201 (inactive) | 0.0537 (inactive) | 0.162 (inactive) | -0.0627 (inactive) | -0.409 | 0.405 (inactive) | 0.512 (inactive) | 1.79 |
| O=C1NC(=O)C2C1C=CC(C(O)C(O)CO)N2Nc1ccccn1 (stereo not given) | -0.0393 (inactive) | 0.586 | 0.0087 (inactive) | 0.0339 (inactive) | -0.489 (inactive) | -0.145 (inactive) | 1.14 | -0.193 (inactive) | -0.921 (inactive) | -0.339 |
| O=C1NC(=O)C2C1C=CC(C(O)C(c1ccccc1)c1ccccc1)N2Nc1ccccn1 (stereo not given) | -0.332 (inactive) | 0.228 | 0.186 (inactive) | 0.829 (inactive) | 0.156 (inactive) | 0.853 (inactive) | -0.681 | 0.738 (inactive) | -2.13 (inactive) | -1.47 |
| C=C(C(=O)CC[C@@H](OC(=O)c1ccccc1-c1ccccc1C(=O)O)c1ccc(CO)o1)C(C)C | -0.796 (inactive) | 0.0945 | 0.897 (inactive) | 0.192 (inactive) | 0.365 (inactive) | 0.0861 (inactive) | -0.535 | 1 (inactive) | -0.593 (inactive) | -0.213 |
| C=C(CC1([C@@H](NP(=O)(c2ccccc2)c2ccccc2)[C@H]2C[C@@H]2CCCC)CC1)c1cccc(OC)c1 | -1.57 (inactive) | 0.494 | 2.33 (inactive) | 0.451 (inactive) | 1.36 (inactive) | 0.935 (inactive) | -0.254 | -0.914 (inactive) | -1.36 (inactive) | -2.78 |
| O=C(NCC(F)(F)F)[C@@H]1c2ccccc2C(=O)N(Cc2cc(C(F)(F)F)cc(C(F)(F)F)c2)[C@H]1c1ccc(CO)cc1 | 0.648 (inactive) | 0.114 | 2.54 (inactive) | 0.0323 (inactive) | 0.473 (inactive) | 0.257 (inactive) | 0.751 | 0.16 (inactive) | 0.746 (inactive) | 1.11 |
| O=C1NC(=O)C2C1C=CC(C(O)C1CCCCC1)N2Nc1ccccn1 (stereo not given) | -1.72 (inactive) | -0.0779 | 0.188 (inactive) | 0.567 (inactive) | -0.489 (inactive) | 0.433 (inactive) | -0.621 | -1.2 (inactive) | -3.29 (inactive) | -2.69 |
| COC(=O)C(CC#Cc1ccc2c(c1)[C@]1(C(=O)N2)[C@H](C(N)=O)[C@H]2C(=O)O[C@H](c3ccccc3)[C@H](c3ccccc3)N2[C@@H]1c1ccccc1OCCO)C(=O)OC | 0.879 (inactive) | 0.0622 | 14.2 (active) | 3.83 (inactive) | 1.02 (inactive) | 1.47 (inactive) | -0.127 | 1.9 (inactive) | 0.723 (inactive) | 0.904 |
| COCCOC(=O)N1C(=O)[C@@]2(c3cc(C#CCC(C(=O)OC)C(=O)OC)ccc31)[C@H](c1ccc(O)cc1)N1[C@H](c3ccccc3)[C@H](c3ccccc3)OC(=O)[C@H]1[C@@H]2C(=O)N1CCc2cc(OC)c(OC)cc2C1 | 0.904 (inactive) | -0.149 | 0.442 (inactive) | 0.0876 (inactive) | 0.328 (inactive) | 0.394 (inactive) | 0.161 | 1.94 (inactive) | 0.336 (inactive) | 1.23 |
| COCCOC(=O)N1C(=O)[C@@]2(c3cc(C#CCNC(N)=O)ccc31)[C@H](c1ccc(O)cc1)N1[C@H](c3ccccc3)[C@H](c3ccccc3)OC(=O)[C@H]1[C@@H]2C(=O)N1CCc2cc(OC)c(OC)cc2C1 | -0.872 (inactive) | 0.208 | 1.67 (inactive) | 0.13 (inactive) | 0.018 (inactive) | 0.148 (inactive) | -0.0879 | 1.15 (inactive) | -0.909 (inactive) | 0.891 |
| COCCOC(=O)N1C(=O)[C@@]2(c3cc(C#CCCO)ccc31)[C@H](c1ccc(O)cc1)N1[C@H](c3ccccc3)[C@H](c3ccccc3)OC(=O)[C@H]1[C@@H]2C(=O)NC[C@H](O)c1ccccc1 | 1.49 (inactive) | -0.218 | 3.31 (inactive) | 1.19 (inactive) | 0.624 (inactive) | 0.555 (inactive) | 0.0833 | 0.878 (inactive) | 0.521 (inactive) | -0.0839 |
| COc1cccc(C)c1NC(=O)O[C@H]1[C@H](OC(=O)Nc2ccccc2-c2ccccc2)[C@@H](OC(=O)Nc2ccccc2-c2ccccc2)[C@@H](OC)O[C@@H]1CO | -1.33 (inactive) | 0.406 | 2.54 (inactive) | 1.13 (inactive) | -0.857 (inactive) | 0.937 (inactive) | -0.338 | -3.62 (inactive) | -1.2 (inactive) | -1.72 |
| COC(=O)[C@@]1(Cc2ccccc2)[C@H]2c3cc(C(=O)N(C)C)n(Cc4ccc(Cl)c(C(F)(F)F)c4)c3C[C@H]2CN1C(=O)c1ccccc1 | -2.34 (inactive) | 0.936 | 2.46 (inactive) | 0.943 (inactive) | 0.453 (inactive) | 1.18 (inactive) | -0.114 | 0.0852 (inactive) | -0.895 (inactive) | -1.92 |
| [N-]=[N+]=NCc1ccccc1[C@H]1OC(c2ccc(OCCCO)cc2)=N[C@@]1(Cc1ccccc1N=[N+]=[N-])C(=O)O | -1.17 (inactive) | 0.479 | 22.2 (active) | 3.83 (inactive) | 0.0591 (inactive) | 0.395 (inactive) | -0.314 | 0.831 (inactive) | 0.982 (inactive) | 1.51 |
